Calls of active or inactive are those of the source.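 Rule for the calls, unless noted: active = inhibition of the reporter signal at or above 50%; inactive = inhibition below 50%.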
Experiments:
[1] = inhibitors of TNFa-induced NFkB p65 translocation, primary screen, imaging, HUVEC, MLSMR starter and 10KST1 sets (AID 438;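 active = inhibition above 20% together with a positive visual image hit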;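 note: compound added about 3h40 before a 20 min TNFalpha stimulation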;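 for inhibition: signal is the nuclear over cytoplasmic p65 intensity ratio per well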); details: HUVEC TNFa-induced p65 nuclear translocation; cell count: measured here: nuclei count (cytotoxicity indicator), at 2.08 µM; inhibition: at 2 µM, stronger effect = higher value, 0% TNFa-plus-vehicle, 100% no-TNFa wells
[2] = reduction of polyQ htt aggregates in cells – imaging, exon1htt(103Q)mCFP cells, high-content imaging, primary screen (AID 483;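 active = visual image review flags a hit and inhibition of aggregation exceeds 20%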;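 note: compound exposure lasted 3 days before fixation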;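 for nuclei count: percent of the per-plate median nuclei count of sample wells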); details: exon1htt(103Q)mCFP cell line, aggregate imaging, at 2 µM; inhibition of aggregation: stronger effect = higher value; nuclei count: measured here: cell count, toxicity
[3] = endothelial E-selectin expression blockers – imaging, HUVEC, immunofluorescence, MLSMR starter and 10KST1 sets, primary screen (AID 487;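 active = visually confirmed hit in the image check and inhibition above 20%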;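 for inhibition: signal is fraction of cell area covered by stained E-selectin grains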;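 for nuclei count: 100% = median nuclei count of all wells on the same plate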); details: HUVEC TNFalpha-induced E-selectin immunofluorescence imaging, at 2 µM; inhibition: stronger effect = higher value; nuclei count: measured here: cell number, toxicity
[4] = target: Voltage-gated potassium channel subunit beta-2 (Rattus norvegicus) (UniProt P62483); test: inhibitors of rat Kvbeta2 reductase activity – biochemical, NADPH fluorescence, primary screen (AID 622;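 active = fluorescence slope higher than the sample average by over 3 SD, cut at about -0.22 in these data, passing the limit was not always enough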;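 note: slope of raw intensity against log time taken from 70 to 1610 s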); details: recombinant KvBeta, 4-cyanobenzaldehyde reduction, at 10 µM, stronger effect = higher value
[5] = target: Voltage-gated potassium channel subunit beta-2 (Rattus norvegicus) (UniProt P62483); test: enhancers of rat Kvbeta2 NADPH turnover – biochemical, NADPH fluorescence, primary screen (AID 623;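 active = NADPH fluorescence slope more negative than the mean of all samples by about 3 SD, 99.7% confidence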;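 note: fluorescence intensity change per second fitted from 20 to 320 s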); details: Recombinant KvBeta, NADPH fluorescence decrease slope, 10 min; at 10 µM; stronger effect = lower value
[6] = target: Alpha-2C adrenergic receptor (Homo sapiens) (UniProt P18825); test: compounds altering alpha2C-coupled GIRK flux – cell-based, HEK293 alpha2C/GIRK1/2, thallium flux, primary screen (AID 624;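 active = fluorescence slope after compound addition differing from the mean of all screened samples at 99.7% confidence, in either direction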;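 note: slope of fluorescence ratio to pre-addition baseline per second over 15 to 24 s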); details: thallium flux BTC fluorescence, at 10 µM, actives lie on both sides
[7] = blockers of RIG-like receptor reporter activation – cell-based, Sendai virus stimulus, luciferase, 10K MLSCN set, TLR/RLR signaling modifier project, primary screen (AID 602276;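 active = inhibition at or above 50% at 10 µM; inactive = inhibition below 50%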;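 note: firefly luciferase from ISG56 promoter only with Renilla not read in this screen; 0% = Sendai virus plus DMSO and 100% = medium plus DMSO without virus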); details: HEK293 RL24 IRF3 luciferase reporter, at 10 µM, stronger effect = higher value
[8] = TLR3 IRF3 reporter activation blockers – cell-based, poly I:C stimulus, luciferase, 10K MLSCN set, primary screen (AID 602277); details: HEK293-TLR3 RL24 IRF3 luciferase reporter, at 10 µM, stronger effect = higher value

Sequence of Alpha-2C adrenergic receptor (Homo sapiens) (P18825 whole entry, looked up): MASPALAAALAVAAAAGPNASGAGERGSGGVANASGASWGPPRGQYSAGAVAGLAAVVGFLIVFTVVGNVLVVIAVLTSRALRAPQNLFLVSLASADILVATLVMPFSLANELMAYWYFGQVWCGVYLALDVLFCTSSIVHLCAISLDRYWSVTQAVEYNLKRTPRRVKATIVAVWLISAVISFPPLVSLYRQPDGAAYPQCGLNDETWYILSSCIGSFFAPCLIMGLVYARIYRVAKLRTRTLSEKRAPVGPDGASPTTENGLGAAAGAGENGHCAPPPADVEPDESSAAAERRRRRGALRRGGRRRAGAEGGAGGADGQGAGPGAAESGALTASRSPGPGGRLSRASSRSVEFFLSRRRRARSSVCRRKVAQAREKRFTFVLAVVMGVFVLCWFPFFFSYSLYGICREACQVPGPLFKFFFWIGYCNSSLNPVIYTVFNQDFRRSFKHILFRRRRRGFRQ
Sequence of Voltage-gated potassium channel subunit beta-2 (Rattus norvegicus) (P62483 whole entry, looked up): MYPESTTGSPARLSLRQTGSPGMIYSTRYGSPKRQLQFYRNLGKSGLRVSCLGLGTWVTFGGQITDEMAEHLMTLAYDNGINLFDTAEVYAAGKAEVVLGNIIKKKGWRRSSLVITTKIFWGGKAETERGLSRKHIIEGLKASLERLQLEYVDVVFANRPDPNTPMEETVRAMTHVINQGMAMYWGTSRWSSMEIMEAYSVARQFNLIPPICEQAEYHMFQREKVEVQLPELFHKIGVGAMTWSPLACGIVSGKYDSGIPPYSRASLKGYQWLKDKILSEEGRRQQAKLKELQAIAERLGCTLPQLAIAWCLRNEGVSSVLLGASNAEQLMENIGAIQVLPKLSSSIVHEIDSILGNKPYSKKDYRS

In the case of CCc1nnc(NC(=O)c2ccc(COc3ccccc3)o2)s1, the cell count [1] was 736, the inhibition [1] was -49% (inactive) and the inhibition of aggregation [2] was -1.8% (inactive). The nuclei count [2] was 101%, the inhibition [3] was -18.9% (inactive) and the nuclei count [3] was 102%. The fluorescence slope [4] was -0.519 (inactive), the NADPH fluorescence slope [5] was -2.5e-05 (inactive) and the slope [6] was 0.00512 (inactive). The inhibition [7] was -7.49% (inactive) and the inhibition [8] was 3.46% (inactive).

In the case of Cc1ccc(Cn2nnc(C(=O)Nc3cccc(C)c3C)c2N)cc1, the cell count [1] was 457, the inhibition [1] was 9.4% (inactive) and the inhibition of aggregation [2] was 1.7% (inactive). The nuclei count [2] was 95.1%, the nuclei count [3] was 150% and the fluorescence slope [4] was -0.565 (inactive). The NADPH fluorescence slope [5] was 2.2e-07 (inactive), the slope [6] was 0.00621 (inactive) and the inhibition [7] was 6.59% (inactive). The inhibition [8] was 9.57% (inactive).

For CN1/C(=C\C(=O)Nc2cccnc2)c2ccccc2CC1(C)C, the cell count [1] was 360, the inhibition [1] was -5% (inactive) and the inhibition of aggregation [2] was -8.4% (inactive). The nuclei count [2] was 91.1%, the inhibition [3] was -31.3% (inactive) and the nuclei count [3] was 117%. For the same molecule, the fluorescence slope [4] was -0.401 (inactive), the NADPH fluorescence slope [5] was -4.2e-05 (inactive) and the slope [6] was 0.00677 (inactive). The inhibition [7] was 18.7% (inactive) and the inhibition [8] was 19.4% (inactive).

With COC(=O)C1=C(C)C(c2cccs2)NC(=O)N1C (stereo not given) the cell count [1] was 464, the inhibition [1] was 4.4% (inactive) and the inhibition of aggregation [2] was -0.4% (inactive). For the same molecule, the nuclei count [2] was 102%, the nuclei count [3] was 137% and the fluorescence slope [4] was -0.618 (inactive). The NADPH fluorescence slope [5] was -2.3e-05 (inactive), the slope [6] was 0.0046 (inactive) and the inhibition [7] was 15.4% (inactive). For the same molecule, the inhibition [8] was 17.5% (inactive).

With COc1cccc(C(=O)Nc2ccc(C)cc2)c1 the cell count [1] was 410, the inhibition [1] was -0.2% (inactive) and the inhibition of aggregation [2] was 4.8% (inactive). For the same molecule, the nuclei count [2] was 95.1%, the nuclei count [3] was 154% and the fluorescence slope [4] was -0.367 (inactive). For the same molecule, the NADPH fluorescence slope [5] was 4.6e-05 (inactive), the slope [6] was 0.00626 (inactive) and the inhibition [7] was -48.7% (inactive). For the same molecule, the inhibition [8] was -91.5% (inactive).

For O=C(CCCCCN1C(=O)CCC1=O)NCc1ccccc1, the cell count [1] was 581, the inhibition [1] was -15.5% (inactive) and the inhibition of aggregation [2] was -2% (inactive). For the same molecule, the nuclei count [2] was 106%, the inhibition [3] was -64.5% (inactive) and the nuclei count [3] was 105%. The fluorescence slope [4] was -0.605 (inactive), the NADPH fluorescence slope [5] was -4.8e-05 (inactive) and the slope [6] was 0.00553 (inactive). The inhibition [7] was 12.6% (inactive) and the inhibition [8] was 24.6% (inactive).

In the case of O=C(O)C1CC(=O)N(CCOc2ccccc2)C1 (stereo not given), the cell count [1] was 407, the inhibition [1] was 4.7% (inactive) and the inhibition of aggregation [2] was 10.8% (inactive). The nuclei count [2] was 86.7%, the inhibition [3] was -59.8% (inactive) and the nuclei count [3] was 101%. The fluorescence slope [4] was -0.41 (inactive), the NADPH fluorescence slope [5] was 4.3e-05 (inactive) and the slope [6] was 0.00593 (inactive). For the same molecule, the inhibition [7] was 0.323% (inactive) and the inhibition [8] was 15.8% (inactive).

With Cc1ccc(CCNC(=O)C2CCCN(S(=O)(=O)c3cnc[nH]3)C2)cc1 (stereo not given) the cell count [1] was 603, the inhibition [1] was -0.2% (inactive) and the inhibition of aggregation [2] was -6.4% (inactive). The nuclei count [2] was 99.1%, the inhibition [3] was -89.2% (inactive) and the nuclei count [3] was 135%. The fluorescence slope [4] was -0.577 (inactive), the NADPH fluorescence slope [5] was -1.4e-06 (inactive) and the slope [6] was 0.00614 (inactive). For the same molecule, the inhibition [7] was 1.87% (inactive) and the inhibition [8] was 18% (inactive).

Reference: PubChem BioAssay
